Results as given in the supplement of paper PMC10849652.
Of roughly 7,900 targets only a part is listed; those with a hit were picked by preference. About 0.6% of all pairs of compound and target were hits. A number with no mark means an inactive call.

Experiments:
Assay in all cases: log2 fold change, soluble protein after heating vs DMSO (PISA); higher = thermal stabilisation; K562 cells, 10 uM, 30 min; active = over 0.2 and 3.5 SD of the protein, either way, in both replicates (recomputed)
bafetinib = compound: Cc1ccc(NC(=O)c2ccc(CN3CC[C@H](N(C)C)C3)c(C(F)(F)F)c2)cc1Nc1nccc(-c2cncnc2)n1 [bafetinib]
In short: (§1)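 K562 cells at 2×10^6 cells/mL were given 10 μM compound for 30 min. Aliquots then went through 3 min of heating across 48°C-58°C, were pooled, and were extracted in PBS with 0.5% NP-40 at 4°C, and the supernatant after 21,000xg for 90 min was quantified by TMTpro 16plex LC-MS/MS with channel sums equalised. Thermal stability relative to control samples, from duplicates, is given as log2 fold change.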

[1] = compound: Cc1cccc(CC(=O)N2CCc3c2ccc(-c2cn(C)c4ncnc(N)c24)c3F)n1
In short: as §1

nilotinib = compound: Cc1cn(-c2cc(NC(=O)c3ccc(C)c(Nc4nccc(-c5cccnc5)n4)c3)cc(C(F)(F)F)c2)cn1 [nilotinib]
In short: as §1

[2] = compound: Cc1nc(Nc2n[nH]c3c2CN(C(=O)N[C@H](CN(C)C)c2ccccc2)C3(C)C)c2sccc2n1
In short: as §1

dasatinib = compound: Cc1nc(Nc2ncc(C(=O)Nc3c(C)cccc3Cl)s2)cc(N2CCN(CCO)CC2)n1 [dasatinib]
In short: as §1

[3] = compound: Cc1ncc(-c2ccnc(Nc3ccc(S(C)(=O)=O)cc3)n2)n1C(C)C
In short: as §1

[4] = compound: Cn1cc(-c2ccc3c(c2)CCN3C(=O)Cc2cccc(C(F)(F)F)c2)c2c(N)ncnc21
In short: as §1

[5] = compound: Cn1cc(-c2ccc3nnc(C(F)(F)c4ccc5ncccc5c4)n3n2)cn1
In short: as §1

tipifarnib = compound: Cn1cncc1[C@@](N)(c1ccc(Cl)cc1)c1ccc2c(c1)c(-c1cccc(Cl)c1)cc(=O)n2C [tipifarnib]
In short: as §1

mubritinib = compound: FC(F)(F)c1ccc(/C=C/c2nc(COc3ccc(CCCCn4ccnn4)cc3)co2)cc1 [mubritinib]
In short: as §1

Sequence of UniProt Q13242 (Q13242 whole entry, looked up): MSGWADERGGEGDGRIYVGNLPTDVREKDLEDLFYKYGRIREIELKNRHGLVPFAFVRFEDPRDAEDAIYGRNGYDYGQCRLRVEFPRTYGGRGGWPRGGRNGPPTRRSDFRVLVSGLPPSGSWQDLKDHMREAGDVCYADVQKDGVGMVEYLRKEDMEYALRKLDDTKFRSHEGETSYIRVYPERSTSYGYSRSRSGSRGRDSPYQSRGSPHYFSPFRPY
Sequence of UniProt Q00059 (Q00059 whole entry, looked up): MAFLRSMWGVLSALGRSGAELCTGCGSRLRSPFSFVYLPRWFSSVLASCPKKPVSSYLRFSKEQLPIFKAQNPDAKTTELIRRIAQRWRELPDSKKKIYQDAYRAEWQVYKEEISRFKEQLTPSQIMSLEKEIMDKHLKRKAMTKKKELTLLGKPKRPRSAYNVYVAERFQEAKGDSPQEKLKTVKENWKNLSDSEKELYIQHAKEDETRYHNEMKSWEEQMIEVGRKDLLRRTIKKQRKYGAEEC
Sequence of UniProt O43815 (O43815 whole entry, looked up): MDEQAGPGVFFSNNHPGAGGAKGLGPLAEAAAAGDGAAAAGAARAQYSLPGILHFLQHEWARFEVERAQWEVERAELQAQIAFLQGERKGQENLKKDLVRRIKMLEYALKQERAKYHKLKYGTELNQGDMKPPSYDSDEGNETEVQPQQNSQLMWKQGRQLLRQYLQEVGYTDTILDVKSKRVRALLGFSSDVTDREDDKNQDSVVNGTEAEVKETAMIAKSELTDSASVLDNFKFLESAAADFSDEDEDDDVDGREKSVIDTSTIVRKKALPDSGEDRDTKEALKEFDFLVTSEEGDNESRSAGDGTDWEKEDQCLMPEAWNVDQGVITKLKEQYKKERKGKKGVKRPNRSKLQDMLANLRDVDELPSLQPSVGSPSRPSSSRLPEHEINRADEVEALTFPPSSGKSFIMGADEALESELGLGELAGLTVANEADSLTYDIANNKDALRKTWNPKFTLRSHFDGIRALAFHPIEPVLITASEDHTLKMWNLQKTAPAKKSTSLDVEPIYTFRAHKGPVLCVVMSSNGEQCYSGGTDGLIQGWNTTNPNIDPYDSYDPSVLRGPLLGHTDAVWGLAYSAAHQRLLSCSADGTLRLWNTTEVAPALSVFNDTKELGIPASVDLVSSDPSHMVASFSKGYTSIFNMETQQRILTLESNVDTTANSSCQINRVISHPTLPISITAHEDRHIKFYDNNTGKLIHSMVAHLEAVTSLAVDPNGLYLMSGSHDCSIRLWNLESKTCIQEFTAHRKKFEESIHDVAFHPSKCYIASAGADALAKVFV
Sequence of UniProt O00193 (O00193 whole entry, looked up): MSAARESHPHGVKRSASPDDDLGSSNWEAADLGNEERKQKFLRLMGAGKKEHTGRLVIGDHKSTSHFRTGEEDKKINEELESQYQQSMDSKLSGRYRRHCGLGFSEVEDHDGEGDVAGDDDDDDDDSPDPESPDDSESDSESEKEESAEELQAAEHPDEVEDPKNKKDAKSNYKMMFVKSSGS
Sequence of UniProt Q9NUY8 (Q9NUY8 whole entry, looked up): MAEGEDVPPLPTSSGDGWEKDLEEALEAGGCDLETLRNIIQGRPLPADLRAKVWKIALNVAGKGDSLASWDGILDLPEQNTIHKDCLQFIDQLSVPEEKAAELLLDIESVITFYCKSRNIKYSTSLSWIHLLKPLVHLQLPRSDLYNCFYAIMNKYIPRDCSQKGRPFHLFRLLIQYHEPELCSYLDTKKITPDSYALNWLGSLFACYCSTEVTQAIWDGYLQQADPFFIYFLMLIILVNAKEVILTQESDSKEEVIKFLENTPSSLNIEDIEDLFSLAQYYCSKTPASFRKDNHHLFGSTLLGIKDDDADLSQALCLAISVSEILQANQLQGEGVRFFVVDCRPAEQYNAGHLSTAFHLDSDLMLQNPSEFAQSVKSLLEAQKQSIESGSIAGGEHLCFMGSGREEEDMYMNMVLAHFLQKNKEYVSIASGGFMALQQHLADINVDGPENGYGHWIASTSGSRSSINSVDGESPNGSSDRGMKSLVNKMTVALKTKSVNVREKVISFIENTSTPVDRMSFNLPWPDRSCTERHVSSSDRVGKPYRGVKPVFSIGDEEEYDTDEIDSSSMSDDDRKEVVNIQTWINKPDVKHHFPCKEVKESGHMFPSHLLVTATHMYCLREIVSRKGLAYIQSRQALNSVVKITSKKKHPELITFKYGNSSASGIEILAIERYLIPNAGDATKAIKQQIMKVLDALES
Sequence of UniProt Q99523 (Q99523 whole entry, looked up): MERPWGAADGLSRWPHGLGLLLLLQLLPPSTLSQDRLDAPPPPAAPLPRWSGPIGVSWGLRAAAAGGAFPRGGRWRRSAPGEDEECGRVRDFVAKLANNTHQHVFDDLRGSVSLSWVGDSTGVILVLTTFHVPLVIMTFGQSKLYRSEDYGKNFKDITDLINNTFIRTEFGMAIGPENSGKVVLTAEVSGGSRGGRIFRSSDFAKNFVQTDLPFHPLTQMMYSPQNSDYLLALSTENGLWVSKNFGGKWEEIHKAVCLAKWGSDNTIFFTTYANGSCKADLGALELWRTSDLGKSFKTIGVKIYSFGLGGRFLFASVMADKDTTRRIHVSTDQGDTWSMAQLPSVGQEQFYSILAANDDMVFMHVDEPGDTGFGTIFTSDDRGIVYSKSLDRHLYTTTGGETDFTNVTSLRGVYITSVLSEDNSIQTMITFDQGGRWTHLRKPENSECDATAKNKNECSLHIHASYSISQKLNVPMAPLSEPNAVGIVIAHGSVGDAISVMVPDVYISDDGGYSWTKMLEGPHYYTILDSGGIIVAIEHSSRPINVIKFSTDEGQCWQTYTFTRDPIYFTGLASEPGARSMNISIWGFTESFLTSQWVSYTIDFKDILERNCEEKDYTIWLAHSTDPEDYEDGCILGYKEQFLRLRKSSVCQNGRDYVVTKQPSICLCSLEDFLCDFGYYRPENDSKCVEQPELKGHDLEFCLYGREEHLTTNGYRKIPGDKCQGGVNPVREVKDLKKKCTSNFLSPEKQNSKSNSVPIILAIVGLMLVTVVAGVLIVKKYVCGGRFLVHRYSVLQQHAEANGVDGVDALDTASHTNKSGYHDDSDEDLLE
Sequence of UniProt Q8NBW4 (Q8NBW4 whole entry, looked up): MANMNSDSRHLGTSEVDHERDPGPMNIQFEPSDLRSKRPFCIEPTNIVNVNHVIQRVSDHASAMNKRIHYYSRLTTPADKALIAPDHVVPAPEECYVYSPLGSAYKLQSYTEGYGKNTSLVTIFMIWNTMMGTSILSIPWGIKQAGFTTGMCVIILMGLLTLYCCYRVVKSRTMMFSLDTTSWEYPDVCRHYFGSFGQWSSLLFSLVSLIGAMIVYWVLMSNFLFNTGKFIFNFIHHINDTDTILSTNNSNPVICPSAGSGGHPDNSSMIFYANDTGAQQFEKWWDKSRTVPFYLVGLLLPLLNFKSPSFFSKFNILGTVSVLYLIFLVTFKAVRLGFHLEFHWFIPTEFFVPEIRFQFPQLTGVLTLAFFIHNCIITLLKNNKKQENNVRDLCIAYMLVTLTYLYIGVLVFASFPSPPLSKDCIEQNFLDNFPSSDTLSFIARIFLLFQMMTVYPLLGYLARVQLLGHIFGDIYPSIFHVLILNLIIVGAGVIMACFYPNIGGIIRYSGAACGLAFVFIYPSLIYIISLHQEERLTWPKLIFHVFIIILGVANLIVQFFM
Sequence of UniProt Q86VD7 (Q86VD7 whole entry, looked up): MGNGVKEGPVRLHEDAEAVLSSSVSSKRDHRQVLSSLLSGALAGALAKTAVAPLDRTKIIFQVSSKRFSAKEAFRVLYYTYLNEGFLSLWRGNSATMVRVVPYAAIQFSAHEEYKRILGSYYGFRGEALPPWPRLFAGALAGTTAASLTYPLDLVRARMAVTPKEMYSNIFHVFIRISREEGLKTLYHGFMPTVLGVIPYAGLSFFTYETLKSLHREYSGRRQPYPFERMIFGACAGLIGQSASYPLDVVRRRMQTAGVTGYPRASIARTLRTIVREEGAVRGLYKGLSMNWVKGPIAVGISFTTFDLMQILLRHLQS
Sequence of UniProt P05455 (P05455 whole entry, looked up): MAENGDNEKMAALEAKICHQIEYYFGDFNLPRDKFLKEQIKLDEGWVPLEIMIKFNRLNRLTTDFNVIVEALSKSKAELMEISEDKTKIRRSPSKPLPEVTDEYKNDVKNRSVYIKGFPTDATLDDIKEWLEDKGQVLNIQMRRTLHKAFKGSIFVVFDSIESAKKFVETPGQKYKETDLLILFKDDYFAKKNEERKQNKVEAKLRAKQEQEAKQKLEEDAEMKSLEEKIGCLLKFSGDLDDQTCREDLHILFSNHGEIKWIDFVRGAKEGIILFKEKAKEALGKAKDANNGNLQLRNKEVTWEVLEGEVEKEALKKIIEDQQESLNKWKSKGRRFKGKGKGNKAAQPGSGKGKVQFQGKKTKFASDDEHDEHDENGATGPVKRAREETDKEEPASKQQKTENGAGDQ
Sequence of UniProt O95772 (O95772 whole entry, looked up): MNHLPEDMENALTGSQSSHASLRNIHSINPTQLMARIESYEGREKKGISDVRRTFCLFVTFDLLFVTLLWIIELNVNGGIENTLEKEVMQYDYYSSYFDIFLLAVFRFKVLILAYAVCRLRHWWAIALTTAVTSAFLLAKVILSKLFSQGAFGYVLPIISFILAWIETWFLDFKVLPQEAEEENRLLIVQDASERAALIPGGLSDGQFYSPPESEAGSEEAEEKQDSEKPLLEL
Sequence of UniProt Q9P289 (Q9P289 whole entry, looked up): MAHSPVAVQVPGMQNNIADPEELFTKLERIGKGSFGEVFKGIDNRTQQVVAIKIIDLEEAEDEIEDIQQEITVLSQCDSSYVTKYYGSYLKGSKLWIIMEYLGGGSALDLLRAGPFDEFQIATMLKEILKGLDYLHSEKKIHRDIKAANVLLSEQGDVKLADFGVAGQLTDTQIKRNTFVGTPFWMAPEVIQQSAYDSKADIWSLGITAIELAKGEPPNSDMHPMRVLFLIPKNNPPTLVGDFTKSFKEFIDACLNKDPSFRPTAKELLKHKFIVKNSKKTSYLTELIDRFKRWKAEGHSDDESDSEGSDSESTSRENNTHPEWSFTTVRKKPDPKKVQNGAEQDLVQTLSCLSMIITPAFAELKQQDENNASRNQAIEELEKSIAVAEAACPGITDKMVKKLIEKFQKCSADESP

Target	log2 fold change (bafetinib)	log2 fold change [1]	log2 fold change (nilotinib)	log2 fold change [2]	log2 fold change (dasatinib)	log2 fold change [3]	log2 fold change [4]	log2 fold change [5]	log2 fold change (tipifarnib)	log2 fold change (mubritinib)
SLK isoform 2 (UniProt Q9H2G2)	-0.032	-0.076	-0.041	-0.169	-0.085	0.015	-0.289 (active)	0.004	-0.018	0.026
SMAP (UniProt O00193)	0.043	-0.022	-0.004	0.006	0.033	-0.011	0.005	-0.027	-0.042	0.038
SSB (UniProt P05455)	-0.022	-0.018	-0.057	-0.125	-0.06	-0.123	-0.048	-0.02	0.051	-0.111
SNRPB2 (UniProt P08579)	-0.034	-0.081	0.04	0.048	0.075	0.135	-0.116	-0.025	0.084	0.045
SLC25A42 (UniProt Q86VD7)	-0.081	-0.069	0.009	-0.024	-0.025	0.048	-0.022	-0.049	0.017	0.051
TFAM (UniProt Q00059)	0.034	0.013	-0.025	0.023	0.077	0.003	-0.048	-0.038	0.039	-0.068
SUCLA2 (UniProt Q9P2R7)	0	-0.065	-0.098	0.057	-0.149	-0.04	0.005	0.038	-0.01	-0.697 (active)
SORT1 (UniProt Q99523)	-0.494 (active)	-0.011	0.041	-0.023	0.02	-0.122	0.018	-0.026	0.076	0.045
STARD9 (UniProt Q9P2P6)	0.012	-0.029	0.016	0.157	0.091	0.002	0.076	0.047	0.07	0.129
SLC38A9 (UniProt Q8NBW4)	-0.022	-0.04	0.02	0.05	0.094	-0.081	-0.017	-0.034	0.038	0.046
SMAD9 (UniProt O15198)	-0.102	-0.226	-0.113	0.004	-0.077	-0.114	0.058	0.015	-0.069	-0.067
STK26 (UniProt Q9P289)	-0.057	0.026	-0.089	0.198	-0.319 (active)	-0.057	-0.058	0.015	-0.036	-0.036
STK17B (UniProt O94768)	0.024	–	–	–	–	–	–	–	–	–
TBC1D23 (UniProt Q9NUY8)	-0.141	0.041	-0.113	-0.032	-0.155	-0.056	0.025	0.006	0.003	-0.011
STRN (UniProt O43815)	-0.016	0.063	0.014	0.048	-0.068	-0.008	0.022	-0.064	0	0.021
STARD3NL (UniProt O95772)	0.011	-0.008	-0.007	0.027	0.075	-0.001	-0.048	0.025	-0.064	-0.006
SLIRP (UniProt Q9GZT3)	-0.156	-0.099	0.118	-0.027	-0.134	-0.073	0.131	0.075	0.031	-0.044
SRSF9 (UniProt Q13242)	0.166	-0.02	0.014	0.05	0.422	0.001	-0.377	-0.129	0.298	-0.189
SSRP1 (UniProt Q08945)	0.007	0.015	-0.025	-0.175	-0.059	-0.075	0.03	-0.033	0	0.009
TAOK1 (UniProt Q7L7X3)	-0.056	0.025	0.007	-0.023	-0.014	-0.03	0.043	-0.026	0.067	0.078
TIMM10 (UniProt P62072)	-0.081	0.027	0.014	0.005	0.114	-0.027	-0.05	0.153	0.048	-0.024
SUMO1 (UniProt P63165)	-0.071	-0.023	-0.022	-0.078	0.041	-0.04	-0.209	-0.068	-0.35	0.001
SRPRB (UniProt Q9Y5M8)	0.107	0.14	0.035	0.026	-0.094	0.121	0.076	0.031	-0.123	0.134
STX7 (UniProt O15400)	-0.06	-0.135	0.009	0.013	0.03	-0.017	-0.007	0.029	0.025	0.007
TCERG1 (UniProt O14776)	0.03	0.077	-0.093	-0.24	-0.26	0.02	0.088	0.07	-0.097	0.183
STARD3 (UniProt Q14849)	-0.097	0.064	0.215	0.218	0.284	0.068	0.119	-0.018	0.022	-0.067
SUPT5H (UniProt O00267)	-0.044	0.033	-0.055	-0.042	-0.082	0.01	0.024	0.036	-0.037	0.031
TIMM10B (UniProt Q9Y5J6)	0.4	-0.138	0.006	-0.04	0.138	-0.052	0.01	0.224	-0.001	0.065
